This is an account of results in PubChem BioAssay (NCI).

Test systems include SK-MEL-2 melanoma; EKVX NSCLC; SN12C renal; UO-31 renal; TK-10 renal; ACHN renal; CAKI-1 renal; A498 renal; CCRF-CEM leukemia; MOLT-4 leukemia; SR leukemia; RPMI-8226 leukemia; OVCAR-8 ovarian; OVCAR-5 ovarian; OVCAR-4 ovarian; SK-OV-3 ovarian; IGROV1 ovarian; OVCAR-3 ovarian; HS 578T breast; NCI/ADR-RES ovarian.
Holding throughout (assay): NCI-60 one-dose screen, 48 h (100 = growth as untreated, 0 = no growth, -100 = all killed)
What all share (details): 10 µM unless noted

Molecules are shown by their SMILES. About 83,000 compounds went through this panel and 20% of them were active in at least one assay; those are over-represented in the sample as a whole.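 For each line, cells grew in 96-well plates with the test compound present at a single concentration for 48 hours.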 Unmarked numbers belong to inactive results. Calls of active or inactive are those of the source. How the source made its calls: active means growth percent below 10; inactive means the rest.

For the compound `COc1ccc(/C=C(\C#N)n2nnc3ccc(Cl)cc32)cc1`, the growth was 62.9% with SK-MEL-2 melanoma; 90% with EKVX NSCLC; 52.4% in the experiment on SN12C renal; 50.2% in the experiment with UO-31 renal; 77.6% with TK-10 renal; 45.6% in the experiment on ACHN renal. Besides, the growth in the experiment on CAKI-1 renal was 46.3%; with A498 renal, 79.7%; in the experiment with CCRF-CEM leukemia, 45.5%; in the experiment on MOLT-4 leukemia, 83.7%; with SR leukemia, 29.9%; in the experiment with RPMI-8226 leukemia it was 67.8%. The growth is 48.8% in the experiment with OVCAR-8 ovarian; 92% in the experiment on OVCAR-5 ovarian; 71.6% in the experiment with OVCAR-4 ovarian; 108% in the experiment with SK-OV-3 ovarian; 59.5% with IGROV1 ovarian; -18.4% (active) with OVCAR-3 ovarian. The growth in the experiment on HS 578T breast is 74.4%; with NCI/ADR-RES ovarian, 39.3%.

On to `COC12C=C/C(=C(/C(=O)OCc3ccncn3)C(=O)CCCCCCCCC3(OC)C=C/C(=C(/C(=O)OCc4ccncn4)C(=O)CCCCCCCC1)O3)O2`, for which the growth with SK-MEL-2 melanoma was 11.6%; with EKVX NSCLC it was -15.5% (active); with SN12C renal, -10.7% (active); in the experiment on UO-31 renal it was -50.7% (active); in the experiment on TK-10 renal, 9.83% (active); in the experiment with ACHN renal it was -74.8% (active). The growth with CAKI-1 renal was -28.4% (active); in the experiment on A498 renal, -86.3% (active); in the experiment with CCRF-CEM leukemia, -15.2% (active); in the experiment on MOLT-4 leukemia, -7.71% (active); in the experiment on SR leukemia it was -15.6% (active); in the experiment on RPMI-8226 leukemia, -22.3% (active). For the same compound, the growth was 17.2% in the experiment with OVCAR-8 ovarian; -2.72% (active) in the experiment with OVCAR-5 ovarian; 12.2% in the experiment with OVCAR-4 ovarian; 52.8% with SK-OV-3 ovarian; -27.1% (active) in the experiment on IGROV1 ovarian; -52.4% (active) in the experiment with OVCAR-3 ovarian. Further, the growth in the experiment on HS 578T breast is 38%; in the experiment with NCI/ADR-RES ovarian, 7.59% (active).

With `Fc1cnccc1C1CC(c2ccc(N3CCNCC3)cc2)=NN1` (stereo not given), the growth in the experiment with SK-MEL-2 melanoma was 92.7%; in the experiment with EKVX NSCLC, 91%; in the experiment with SN12C renal, 89.6%; with UO-31 renal, 77.2%; in the experiment with TK-10 renal it was 123%; with ACHN renal, 99.9%. Further, the growth is 80.6% in the experiment on CAKI-1 renal; 97.2% with A498 renal; 80.8% in the experiment with CCRF-CEM leukemia; 74.2% in the experiment on MOLT-4 leukemia; 90.4% in the experiment with SR leukemia; 92.5% with RPMI-8226 leukemia. The growth is 95.1% with OVCAR-8 ovarian; 111% with OVCAR-5 ovarian; 108% with OVCAR-4 ovarian; 85% in the experiment with SK-OV-3 ovarian; 68% in the experiment with IGROV1 ovarian; 98.8% in the experiment with OVCAR-3 ovarian. For the same compound, the growth with HS 578T breast is 89.2%; in the experiment on NCI/ADR-RES ovarian, 106%.

In the case of `C=C1C(=O)O[C@H]2[C@H]1CC/C(COC(=O)c1cc3ccccc3s1)=C\CC[C@@]1(C)O[C@@H]21`, the growth with SK-MEL-2 melanoma is -67.2% (active); in the experiment with EKVX NSCLC it was -81.1% (active); with SN12C renal it was -43.9% (active); in the experiment with UO-31 renal it was -94.3% (active); in the experiment on TK-10 renal, -91.9% (active); in the experiment on ACHN renal, -91.3% (active). For the same compound, the growth is -72.6% (active) in the experiment on CAKI-1 renal; 61.9% with A498 renal; -25.3% (active) in the experiment with CCRF-CEM leukemia; -4.09% (active) in the experiment on MOLT-4 leukemia; -1.95% (active) with SR leukemia; -25.3% (active) in the experiment with RPMI-8226 leukemia. In addition, the growth was -12% (active) in the experiment on OVCAR-8 ovarian; -57.3% (active) with OVCAR-5 ovarian; -62% (active) in the experiment on OVCAR-4 ovarian; 85.3% in the experiment with SK-OV-3 ovarian; -66% (active) with IGROV1 ovarian; -69% (active) in the experiment on OVCAR-3 ovarian. For the same compound, the growth in the experiment on HS 578T breast is -17.7% (active); with NCI/ADR-RES ovarian, 1.73% (active).

As to `COc1ccc(C(=O)N2c3ccccc3Sc3ccccc32)c(OC)c1`, the growth in the experiment on SK-MEL-2 melanoma was 38.3%; in the experiment with EKVX NSCLC, 34%; in the experiment on SN12C renal, 51.6%; in the experiment on UO-31 renal, 48.3%; in the experiment on TK-10 renal, 55.8%; in the experiment with ACHN renal it was 43.5%. In addition, the growth with CAKI-1 renal is 36.8%; in the experiment with A498 renal, 5.16% (active); with CCRF-CEM leukemia, 16.5%; with MOLT-4 leukemia it was 12%; in the experiment with SR leukemia, 22.4%; with RPMI-8226 leukemia it was 16.2%. Further, the growth was 27.9% with OVCAR-8 ovarian; 47.8% with OVCAR-5 ovarian; 57.1% with OVCAR-4 ovarian; 36.9% with SK-OV-3 ovarian; 52.5% in the experiment with IGROV1 ovarian; -28% (active) with OVCAR-3 ovarian. For the same compound, the growth in the experiment on HS 578T breast was 14.7%; in the experiment with NCI/ADR-RES ovarian it was -0.356% (active).

Regarding `O=C1C(Cl)=C(NCCCCCCNC2=C(Cl)C(=O)c3ccccc3C2=O)C(=O)c2ccccc21`, the growth was 84.5% in the experiment on SK-MEL-2 melanoma; 91.9% with EKVX NSCLC; 83.6% with SN12C renal; 83.9% with UO-31 renal; 109% with TK-10 renal; 104% in the experiment on ACHN renal. The growth with CAKI-1 renal is 97.8%; in the experiment on A498 renal, 72.9%; in the experiment with CCRF-CEM leukemia, 97.3%; in the experiment on MOLT-4 leukemia, 82.4%; with SR leukemia it was 88%; in the experiment on RPMI-8226 leukemia it was 85.2%. Further, the growth in the experiment with OVCAR-8 ovarian was 77.6%; with OVCAR-5 ovarian, 110%; with OVCAR-4 ovarian it was 22.5%; in the experiment with SK-OV-3 ovarian it was 98%; with IGROV1 ovarian, 38.2%; in the experiment on OVCAR-3 ovarian it was 47.3%. For the same compound, the growth in the experiment on HS 578T breast is 89.3%; with NCI/ADR-RES ovarian, 93.5%.

As to `COCCOc1cc2ncnc(N3CCN(c4ncc(S(=O)(=O)N5CCCCC5)cn4)CC3)c2cc1OCCOC`, the growth is 105% in the experiment on SK-MEL-2 melanoma; 104% in the experiment on EKVX NSCLC; 104% in the experiment with SN12C renal; 78.1% in the experiment on UO-31 renal; 106% with TK-10 renal; 115% in the experiment with ACHN renal. In addition, the growth in the experiment with CAKI-1 renal was 101%; with A498 renal, 92.1%; in the experiment on CCRF-CEM leukemia, 84.5%; in the experiment with MOLT-4 leukemia it was 91.9%; in the experiment with SR leukemia it was 72.9%; in the experiment on RPMI-8226 leukemia, 90.2%. For the same compound, the growth with OVCAR-8 ovarian is 97%; in the experiment on OVCAR-5 ovarian, 114%; with OVCAR-4 ovarian, 105%; with SK-OV-3 ovarian, 123%; in the experiment on IGROV1 ovarian it was 99.2%; in the experiment with OVCAR-3 ovarian, 114%. In addition, the growth in the experiment with HS 578T breast was 114%; in the experiment with NCI/ADR-RES ovarian it was 97.6%.
